Experimental data from PubChem BioAssay.
Values joined by “and” are separate entries in the source; they are usually repeats but may differ in a detail not shown here. Equal values may be shown once.

Each compound was assayed on Lefty1 (assay: Lefty1 protein binding to printed compounds – biochemical, small-molecule microarray, 635/667 nm fluorescence, primary screen (AID 1139)). Details: fluorescence 635/667, higher = more signal.
In the case of CC(C)=NOC[C@@H](O)COCc1ccco1, the composite z-score is reported as -0.181. For COC(=O)C1=C(C)N(Cc2ccccc2)C2=C(C(C)=O)C[C@@](O)(C(=O)OC)C(=O)N2[C@@H]1c1ccccc1, the composite z-score was 1.18 and 0.158. In the case of COC(=O)[C@@]1(Cc2ccc(OC)cc2)[C@H]2c3cc(C(=O)N(C)C)n(Cc4ccc(O)c(OC)c4)c3C[C@H]2CN1C(=O)c1ccccc1, the composite z-score is reported as -0.268 and -0.542. C=CC[C@H](O)c1ccc(OCCO)cc1 was tested, and the composite z-score was -0.748 and -0.0547. With CC(C)=NO[C@@H](C)c1cc(-c2c(C)cc(C)cc2C)no1 the composite z-score was 0.0782. In the case of C[N+](C)(C)CCCCNC(=O)[C@H]1C[C@H]2C(=O)N[C@@H](CCCC[N+](C)(C)C)C(=O)N2[C@H]1c1ccc(O)cc1, the composite z-score is reported as 1.62 and 1.64. With C[C@@]1([C@@H](NC(=O)Cc2ccccc2)c2ccc(-c3ccccc3)cc2)C[C@H]1C1CCCCC1 the composite z-score was -1.08 and -1.06 and -0.0526. Compound CCN1C(=O)[C@H]2[C@H]3[C@H](O)[C@H](O)CC(=NOC)[C@@H]3CC[C@H]2C1=O has a composite z-score of 0.164. For O=C1NC(=O)C2C1C=CC(C(O)c1ccc([N+](=O)[O-])cc1)N2Nc1ccc(Cl)cc1Cl (stereo not given), the composite z-score was -0.427 and -0.899. With C=C[C@H](C)[C@@H](O)c1ccc(OCCO)cc1 the composite z-score was -0.931 and 0.134. For CC(C)CON=C1C[C@@H](O)[C@@H](O)[C@@H]2[C@@H]3C(=O)N(c4cccc(Oc5ccccc5)c4)C(=O)[C@@H]3CC[C@H]12, the composite z-score was 0.349. For CO[C@H]1COC(=O)CC=C[C@@H](C)COC(=O)[C@H](CCSC)NC(=O)CC=C[C@@H]1C, the composite z-score was 1.79 and 1.82. For C=C[C@@H](OC)[C@H](O)c1ccc(OCCO)cc1, the composite z-score was -0.545 and -0.201. For CCOC(=O)c1ccc(NC(=O)O[C@H]2[C@H](OC(=O)Nc3ccccc3)[C@@H](OC(=O)Nc3ccccc3)[C@@H](OC)O[C@@H]2CO)cc1, the composite z-score was 0.88 and 1.51. For C=CCN(C(=O)C(c1cccs1)N(CCOCCO)C(=O)/C=C\C(=O)O)c1ccc(OC)cc1 (stereo not given), the composite z-score was -0.208 and -1.45. In the case of C#CCN1C(/C=C/c2ccccc2)C(=O)OC[C@H]1c1ccccc1 (stereo not given in full), the composite z-score is reported as 0.622 and 0.295. For CO[C@@H]1COC(=O)CC=C[C@H](C)COC(=O)[C@H](C)NC(=O)CC=C[C@H]1C, the composite z-score was 1.03. With Cc1cc2c(nc1C)CCCN2CC(O)CN1CCCc2nc(-c3ccc(Br)cc3)ccc21 (stereo not given) the composite z-score was 1.34 and 0.844. C=CCN(CCCCC)C(=O)C(c1cccs1)N(CCOCCO)C(=O)/C=C\C(=O)O (stereo not given) was tested, and the composite z-score was -0.99 and -1.37. With COc1ccc(-c2ccc3c(n2)CCCN3CC(O)CN2CCCc3nc(-c4ccc(Br)cc4)ccc32)cc1 (stereo not given) the composite z-score was 1.02 and 0.514. For C=C[C@H](OC)[C@@H](O)c1ccc(OCCO)cc1, the composite z-score was -2.17 and -1.55. C=CCN(C(=O)C1N(CCCCCCO)C(=O)C2C(C(=O)O)C3C=CC21O3)c1ccc(OC)cc1 (stereo not given) was tested, and the composite z-score was -2.4 and -2.28. For O=C1C[C@]2(c3ccc([N+](=O)[O-])cc3)C(=O)N(Cc3ccccc3)c3cc(CO)ccc3[C@H]2N1C1CCCCC1, the composite z-score was 0.507 and 0.482. C=CCN(C(=O)C1N(c2c(Cl)cccc2CO)C(=O)C2C(C(=O)O)C3C=CC21O3)c1ccc(OC)cc1 (stereo not given) was tested, and the composite z-score was -2.14 and -2.24. In the case of C=CCN(C(=O)C1N(CCOCCO)C(=O)C2C(C(=O)O)C3C=CC21O3)C(C)(C)C (stereo not given), the composite z-score is reported as -1.43 and -1.07. COC(=O)C1=C2N(Cc3ccccc3)C(C)=C(C(=O)OC)[C@@H](c3ccccc3)N2C(=O)[C@](O)(C(=O)OC)C1 was tested, and the composite z-score was 0.911 and 0.508. In the case of O=c1n(-c2ccccc2)c(=O)n2n1CC[C@@H]1C(=NOC[C@@H](O)COCc3ccco3)[C@H]3O[C@H]3[C@@H](O)[C@@H]12, the composite z-score is reported as 1.43 and 0.459. In the case of CC(CO)N1C(=O)[C@@H]2C3C(=O)OCCC=C[C@H]3OC23C=CCN(c2ccc(Cl)cc2)C(=O)[C@@H]13 (stereo not given in full), the composite z-score is reported as -1.49 and 0.213. In the case of CC(C)[Si]1(C(C)C)OCc2cc(CCCc3cc4c(c(CCc5ccccc5)n3)[Si](C(C)C)(C(C)C)OC4)nc(CCc3ccccc3)c21, the composite z-score is reported as -0.11 and 0.41. In the case of C=CCN(Cc1ccccc1)C(=O)C1N(CCOCCO)C(=O)C2C(C(=O)O)C3C=CC21O3 (stereo not given), the composite z-score is reported as -2.56 and -2.05. With C[N+](C)(C)CCCCCCNC(=O)[C@H]1C[C@H]2C(=O)N[C@@H](CCCC[N+](C)(C)C)C(=O)N2[C@H]1c1cccc(OCCO)c1 the composite z-score was 1.59 and 0.768. For CCCCCN1CC=CC23O[C@@H]4C=CCCOC(=O)C4[C@H]2C(=O)N(C(C)CO)[C@@H]3C1=O (stereo not given in full), the composite z-score was 0.178 and 0.382. With O=C1[C@H]2[C@H]3[C@H](O)[C@H](O)CC(=NOCc4ccccc4)[C@H]3CC[C@H]2C(=O)N1Cc1ccccc1 the composite z-score was 0.374. With CO[C@H]1COC(=O)CC=C[C@H](C)[C@H](OC)COC(=O)[C@@H](C)COC(=O)CC=C[C@@H]1C the composite z-score was 0.914 and 0.398. In the case of CN1C(=O)C2CC=C([C@H]3Oc4ccccc4S(=O)(=O)N4CCC[C@@H]34)CC2C1=O (stereo not given in full), the composite z-score is reported as -0.499 and 0.192. For C[C@@H](ON=C1[C@H]2CCn3c(=O)n(-c4ccccc4)c(=O)n3[C@H]2[C@H](O)[C@@H]2O[C@H]12)c1cn([C@H](CO)Cc2ccccc2)nn1, the composite z-score was 0.467. With CCOC(=O)C[C@H]1[C@H](OC(=O)c2ccccc2-c2ccccc2)[C@@H](NC(=O)Cc2ccc(OC)cc2)c2cc(OCCCO)ccc2N1C(=O)c1ccc2ccccc2n1 the composite z-score was 0.0614 and 1.07. Compound CCOC(=O)[C@H](CC(C)C)NC(=O)CCC1CC(OC(=O)NCc2cccc3ccccc23)CC2(CCCC(COC(=O)NCc3ccccc3)O2)O1 (stereo not given in full) has a composite z-score of 0.275. For Cc1ccc(S(=O)(=O)N[C@@H]2COC(=O)CC=C[C@@H](C)[C@@H]3C=C[C@H](O)[C@@H](COC(=O)CC=C[C@H]2C)O3)cc1, the composite z-score was 1.26 and 0.632. In the case of CO[C@@H]1COC(=O)[C@H](Cc2ccccc2)NC(=O)CC=C[C@@H](C)[C@H](OC)COC(=O)[C@@H](C)NC(=O)CC=C[C@H]1C, the composite z-score is reported as 1.54 and 1.35.
